Bioassay records from PubChem.
Beta apoptosis: beta cell apoptosis inhibition | INS-1E cytokine-induced death, ATP luminescence, 48 h; percent of positive-control rescue, neutral wells zero | 0.8% of 300,000 active | AID 435005 | protection from apoptosis, % (no concentration beside the values);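 active means Every replicate reaches about 75%, or at least half do and their mean reaches it too, limit read from the data; inconclusive means At least half of replicates reach the limit but their mean does not; inactive means Under half of replicates reach the limit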;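 further: 0% = cytokine-treated negative control wells and 100% = positive control rescue; higher means more ATP so stronger rescue from cytokine killing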
CSC inhib: cancer stem cell inhibition; 1.1% of 300,000 active; cancer stem cell-like cells viability, luminescence; inhibition, % at 7.5 µM; in the data active means inhibition above about 75%; inconclusive means no clear call, values can overlap the other calls; tested in HMLE shEcad cells
Calb FLC: affects C. albicans growth with fluconazole | C. albicans CaCi-2 (fluconazole-resistant clinical isolate) + fluconazole, Alamar Blue growth, 48 h | growth inhibition, % (concentration not given with the values) | 0.57% of 300,000 active;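 active means growth inhibition above about 58% in most replicates, limit read from the data, passing the limit was not always enough; inconclusive means exactly half the replicates above a set limit; inactive means most replicates below a set limit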;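 further: all wells also contain fluconazole at 8 µg/ml as a sub-toxic cotreatment; 0% = median of DMSO wells and 100% = median of geldanamycin control wells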
Shn3 inh set2: Schnurri-3 reporter inhibition in Clone20 osteoblasts. AID 588674. Clone20 osteoblast Shn3 3'UTR firefly luciferase, 24 h. inhibition, % at 12.5 µM. 0.52% of 360,000 active;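 active means mean inhibition of at least 75% with every replicate also reaching 75%; inconclusive means mean inhibition at least 75% but some replicate below; inactive means mean inhibition below 75%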;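 further: 0% = median of neutral control wells and 100% = pilot-screen positive control compound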
PfHsp90 yeast 2: reduces growth (ATP signal) of yeast expressing P. falciparum Hsp90 | S. cerevisiae expressing PfHsp90, BacTiter-Glo ATP, 48 h; yeast lacking PDR1 and PDR3 efflux regulators | inhibition, % at 9.4 µM | 0.32% of 310,000 active | AID 504621;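 active means every replicate shows inhibition above about 80%, whatever the replicate mean, limit read from the data; inconclusive means mean inhibition reaches the set limit but some replicate falls short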;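 further: 0% = DMSO neutral controls and 100% = 20 µM radicicol positive controls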
An asterisk follows results filed as active; ? = inconclusive; · = no result shown; ! = not active in a repeat. An excerpt weighted towards active compounds, which were near 2.2% of everything screened.

SMILES	Beta apoptosis	CSC inhib	Calb FLC	Shn3 inh set2	PfHsp90 yeast 2
Nc1nonc1C(=O)NCCNCc1cc(Br)ccc1OCc1ccccc1F	66	4	-2	85*	·
CCCCc1ccc(Nc2nc(CCC)cc(=O)[nH]2)cc1	34	102*	-8	73	·
CCN(CC)CCn1c2c(c(SCC(=O)Nc3nccs3)nc1=O)CCCC2	-6	-4	-6	1	-17
c1ccc(-c2nnc3sc(CN4CCc5ccccc54)cn23)cc1	17	76*	-3	19	9
O=C(Nc1cccc(NC(=O)c2cccnc2)c1)c1ccccc1	-4	-5	-9	12	5
CCOC(=O)c1ccc(NC(=O)c2nn(CC)cc2Br)cc1	5	12	-16	-39	4
O=C(COc1cccc(C(F)(F)F)c1)Nc1cccc(S(=O)(=O)NC2=NCCCCC2)c1	·	·	·	26	1
CCCCCCc1cc2cc(S(=O)(=O)c3ccc(Cl)cc3)c(=O)oc2cc1O	2	87*	-2	2	102*
Cc1cc[n+](C(C)C(=O)c2ccc(-c3ccccc3)cc2)cc1 (stereo not given)	99*	4	-18	24	2
O=S(=O)(c1ccc(NC(=S)Nc2ccccc2)cc1)N1CCOCC1	·	-1	-2	25	-19
Cc1ccc(C(=O)Oc2coc(CSc3nnc(NC(=O)C4CC4)s3)cc2=O)cc1	-6	32	-21	-16	13
Cc1ccc([N+](=O)[O-])cc1N=C(c1ccc([N+](=O)[O-])cc1)N1CCOCC1	0	1	-4	-22	-9
COCC(=O)Nc1c(C(=O)Nc2ccc3c(c2)OCO3)oc2ccccc12	-3	1	18	-75	0
COc1cc(/C=C/[N+](=O)[O-])ccc1OC(=O)c1cc2ccccc2oc1=O	18	51	-11	11	106*
CCCSc1nsc(NC(=O)C(c2ccccc2)c2ccccc2)n1	5	122*	-20	-2	10
CSc1ncnc2c1ncn2CCCN1CCN(C(=O)C2CC2)CC1	·	·	·	-11	·
CCCCCCCCCCCCCCCC[N+](C)(C)Cc1ccc(F)cc1	·	·	·	?	115*
COc1ccc(/C(C)=N/NC(=O)c2cccc(S(=O)(=O)N3CCCC3)c2)c(O)c1	109*	100*	5	88*	2
CCCCCCCC/C=C\CCCCCCCC(=O)O	1	-14	·	-29	-25
COc1ccc(CCC(=O)Nc2cccc(S(=O)(=O)N3CCCCCC3)c2)cc1OC	-3	4	·	24	4
CN1CCN(Cc2nc3ccccc3c(=O)n2Cc2nc(-c3ccc4ccccc4c3)cs2)CC1	-3	99*	0	93*!	-1
Oc1ccc(N=Nc2ccccc2C(F)(F)F)c2cccnc12	90*	100*	98*	90*	-25
O=C1/C(=N\S(=O)(=O)c2cccs2)C([n+]2ccc(CCCc3ccccc3)cc2)=C([O-])c2ccccc21	104*	93*	-4	·	·
FC(F)(F)c1cc(C(F)(F)F)c2ccc(N/N=C/c3ccccc3)nc2n1	·	-6	12	-5	-16
Cc1ccc(Cl)cc1NC(=O)COC(=O)c1ccccc1O	-3	12	1	-14	-2
SMILES	Beta apoptosis	CSC inhib	Calb FLC	Shn3 inh set2	PfHsp90 yeast 2
OCCNc1nc(Nc2ccc(Cl)cc2)nc(N2CCCC2)n1	4	12	3	87*	2
COc1ccc(NC(=O)CN(C)C(=O)/C=C/c2ccc(S(=O)(=O)N3CCCCCC3)cc2)cc1	75*	14	-4	7	-17
CCC(C)NS(=O)(=O)c1ccc(S(=O)(=O)N2CCCC3(CCCCC3)C2)cc1 (stereo not given)	43	4	-8	86*	·
Cc1onc(-c2ccccc2)c1C(=O)N(CC(C)C)c1c(N)n(CC(C)C)c(=O)[nH]c1=O	-4	·	·	-3	27
CCCCCCCCC(=O)NNC(=O)c1c(O)c2ccccc2n(CC)c1=O	-2	·	94*	-26	6
COC(=O)c1ccc(COC(=O)c2ccc(C)c(S(=O)(=O)N3CCCCC3)c2)cc1	·	·	·	-40	·
O=C(CSCc1cccc(Cl)c1)Nc1ccccc1-c1ccccc1	-4	75*	?	4	-21
